# Results from PubChem BioAssay.
# The source made the active and inactive calls.
# Key:
# [1] = tested on: PRMT1 (protein arginine N-methyltransferase 1); test: small molecules binding arginine methyltransferase PRMT1 – biochemical, small-molecule microarray, 635 nm fluorescence, primary screen (AID 1088); details: higher = more signal;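 note: binding of Prmt1 protein to compounds spotted on small-molecule microarray slides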
# [2] = growth effects on S. cerevisiae YJM789 – YJM789 clinical isolate, OD600, 24 h, basal, primary screen (AID 1089); details: higher = more signal, called active from +8 up or from −8 down;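 note: growth of clinical yeast isolate S. cerevisiae YJM 789 seeded 1000 cells per well; test concentration not given here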
# [3] = S. pombe growth modifiers, basal conditions – strain 972, OD600, 24 h, no modulator, primary screen (AID 1090);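 note: basal condition with compound alone and no growth modifier present; test concentration not given here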; details: S. pombe 972 growth, higher = more signal, called active from +8 up or from −8 down
# [4] = budding yeast growth modifiers under rapamycin – strain BY4716, OD600, 96 h, primary screen (AID 1091); note: test concentration not given here; details: S. cerevisiae BY4716 + rapamycin, higher = more signal, called active from +8 up or from −8 down
# [5] = biological target: Torsin-1A-interacting protein 2 (Homo sapiens) (UniProt Q8NFQ8); test: small molecules binding lysate-expressed LULL1 – cell lysate, human LULL1 lysate, 635/667 nm fluorescence, primary screen (AID 1092); details: small-molecule microarray, hLULL1 lysate binding, 635 nm fluorescence; higher = more signal;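 note: probe is lysate of COS7 cells overexpressing human LULL1; score merges per-feature 667 nm fluorescence with signal-to-noise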
# Chain of Torsin-1A-interacting protein 2 (Homo sapiens) (Q8NFQ8 whole entry, looked up): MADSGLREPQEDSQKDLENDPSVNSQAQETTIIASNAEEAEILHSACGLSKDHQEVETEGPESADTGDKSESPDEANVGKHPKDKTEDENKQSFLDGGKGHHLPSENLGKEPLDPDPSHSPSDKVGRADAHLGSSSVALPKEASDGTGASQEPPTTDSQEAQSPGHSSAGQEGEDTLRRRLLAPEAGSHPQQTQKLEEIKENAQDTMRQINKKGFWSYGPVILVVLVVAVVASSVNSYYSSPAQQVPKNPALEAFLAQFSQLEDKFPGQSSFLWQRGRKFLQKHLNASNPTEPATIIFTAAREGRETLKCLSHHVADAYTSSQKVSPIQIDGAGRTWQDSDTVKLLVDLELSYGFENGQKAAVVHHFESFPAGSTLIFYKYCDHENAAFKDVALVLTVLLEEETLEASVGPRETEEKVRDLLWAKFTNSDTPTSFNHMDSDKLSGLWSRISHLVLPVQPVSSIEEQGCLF
# [6] = optical density change of DRC41 E. coli – strain DRC41, OD650, 24 h, E. coli filamentation project, primary screen (AID 1093);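 note: MC1000 strain lacking acrAB efflux and sulA so SOS filamentation is blocked; test concentration not given here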; details: E. coli DRC41 growth, higher = more signal, called active from +8 up or from −8 down
# [7] = probe aLefty2 binding to arrayed compounds – biochemical, biotinylated probe, 635/667 nm fluorescence, primary screen (AID 1094); details: small-molecule microarray, higher = more signal;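 note: score merges spot fluorescence near 667 nm with spot signal-to-noise ratio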
# [8] = tested on: Noggin (protein binding on small-molecule microarray); test: small molecules binding Noggin protein – biochemical, 635/667 nm fluorescence, primary screen (AID 1095); details: 635 nm fluorescence, higher = more signal;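 note: score merges 667 nm feature fluorescence with signal to noise over triplicate slides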
# [9] = biological target: Neurogenic locus notch homolog protein 3 (Homo sapiens) (UniProt Q9UM47); test: small molecules binding NOTCH3 protein – biochemical, 635/667 nm fluorescence, primary screen (AID 1096); details: small-molecule microarray, 635 nm fluorescence, higher = more signal
# Chain of Neurogenic locus notch homolog protein 3 (Homo sapiens) (Q9UM47 whole entry, looked up): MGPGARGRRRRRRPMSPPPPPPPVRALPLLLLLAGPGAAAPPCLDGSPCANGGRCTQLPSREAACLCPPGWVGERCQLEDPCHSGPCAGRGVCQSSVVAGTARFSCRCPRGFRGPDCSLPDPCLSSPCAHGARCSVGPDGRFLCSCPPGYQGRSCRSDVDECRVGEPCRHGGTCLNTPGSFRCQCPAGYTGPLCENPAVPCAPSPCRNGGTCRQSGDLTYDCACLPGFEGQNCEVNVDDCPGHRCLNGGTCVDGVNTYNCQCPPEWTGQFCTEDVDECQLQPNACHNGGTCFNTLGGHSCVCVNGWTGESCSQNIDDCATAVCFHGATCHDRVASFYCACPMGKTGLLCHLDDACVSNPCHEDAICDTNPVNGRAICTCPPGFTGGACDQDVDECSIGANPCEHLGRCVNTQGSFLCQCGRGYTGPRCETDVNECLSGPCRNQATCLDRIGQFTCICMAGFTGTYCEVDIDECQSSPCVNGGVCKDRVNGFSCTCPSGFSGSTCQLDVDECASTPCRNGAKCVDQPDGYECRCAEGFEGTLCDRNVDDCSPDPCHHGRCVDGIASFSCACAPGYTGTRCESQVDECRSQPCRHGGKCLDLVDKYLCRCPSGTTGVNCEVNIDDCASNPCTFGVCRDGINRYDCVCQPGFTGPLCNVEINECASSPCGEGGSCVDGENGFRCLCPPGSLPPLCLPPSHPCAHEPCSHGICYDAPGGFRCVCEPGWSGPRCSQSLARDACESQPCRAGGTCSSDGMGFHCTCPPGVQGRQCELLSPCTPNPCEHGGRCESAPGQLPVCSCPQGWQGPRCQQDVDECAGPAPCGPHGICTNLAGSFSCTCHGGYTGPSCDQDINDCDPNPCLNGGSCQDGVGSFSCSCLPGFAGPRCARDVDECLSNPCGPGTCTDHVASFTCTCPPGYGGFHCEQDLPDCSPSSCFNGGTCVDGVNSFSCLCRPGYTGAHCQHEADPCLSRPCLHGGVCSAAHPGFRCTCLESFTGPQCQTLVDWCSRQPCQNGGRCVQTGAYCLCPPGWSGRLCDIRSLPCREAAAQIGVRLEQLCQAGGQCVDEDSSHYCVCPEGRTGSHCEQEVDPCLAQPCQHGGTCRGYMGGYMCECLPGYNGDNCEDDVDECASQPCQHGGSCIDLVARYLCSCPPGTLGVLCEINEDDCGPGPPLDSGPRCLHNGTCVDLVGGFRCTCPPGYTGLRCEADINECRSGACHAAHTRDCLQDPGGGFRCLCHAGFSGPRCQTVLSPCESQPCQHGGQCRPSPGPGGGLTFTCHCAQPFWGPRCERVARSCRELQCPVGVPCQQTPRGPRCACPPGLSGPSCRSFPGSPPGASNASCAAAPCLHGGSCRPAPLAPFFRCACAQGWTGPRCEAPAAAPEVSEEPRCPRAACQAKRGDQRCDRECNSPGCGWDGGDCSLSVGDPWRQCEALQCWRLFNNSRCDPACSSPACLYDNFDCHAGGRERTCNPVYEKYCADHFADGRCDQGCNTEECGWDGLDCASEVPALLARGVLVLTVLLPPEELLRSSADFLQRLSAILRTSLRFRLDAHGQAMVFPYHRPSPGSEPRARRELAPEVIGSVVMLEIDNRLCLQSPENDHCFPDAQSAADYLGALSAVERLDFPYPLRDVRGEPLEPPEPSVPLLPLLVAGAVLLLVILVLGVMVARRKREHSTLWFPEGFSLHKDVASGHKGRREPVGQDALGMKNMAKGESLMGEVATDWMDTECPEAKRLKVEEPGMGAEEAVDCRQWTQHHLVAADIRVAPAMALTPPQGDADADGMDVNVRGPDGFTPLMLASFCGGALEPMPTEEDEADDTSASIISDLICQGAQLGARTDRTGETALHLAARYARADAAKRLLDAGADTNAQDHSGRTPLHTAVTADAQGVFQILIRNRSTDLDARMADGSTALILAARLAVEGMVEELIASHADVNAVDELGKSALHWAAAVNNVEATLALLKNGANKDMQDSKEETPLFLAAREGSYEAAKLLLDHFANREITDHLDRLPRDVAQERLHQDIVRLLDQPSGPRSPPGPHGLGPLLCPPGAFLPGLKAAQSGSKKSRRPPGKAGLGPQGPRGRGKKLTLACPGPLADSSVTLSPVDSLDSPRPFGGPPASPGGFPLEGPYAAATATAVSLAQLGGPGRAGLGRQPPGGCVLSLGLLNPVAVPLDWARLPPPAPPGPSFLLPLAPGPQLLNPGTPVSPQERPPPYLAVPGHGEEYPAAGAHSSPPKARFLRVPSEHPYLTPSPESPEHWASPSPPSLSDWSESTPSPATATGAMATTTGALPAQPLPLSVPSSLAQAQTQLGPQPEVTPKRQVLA
# [10] = probe aEGFR binding to arrayed compounds – biochemical, biotinylated probe, 635/667 nm fluorescence, primary screen (AID 1097); details: small-molecule microarray, higher = more signal;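 note: probe is a biotinylated anti-EGFR antibody binding compounds printed on slides; score combines fluorescence near 667 nm and signal to noise of each spot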
SMILES,composite z-score [1],z-score [2],z-score [3],z-score [4],composite z-score [5],z-score [6],composite z-score [7],composite z-score [8],composite z-score [9],composite z-score [10]
CO[C@H]1COC(=O)[C@H](Cc2ccccc2)NC(=O)CC=C[C@@H](C)[C@H](OC)COC(=O)CC=C[C@@H]1C,-0.141,-0.39 (inactive),-1.44 (inactive),-0.617 (inactive),0.239,0.296 (inactive),-0.152,0.344,0.717,0.0875
CC(C)CN1C(=O)[C@@]2(Cc3ccccc31)c1ccccc1C(=O)N(C1CCCCC1)[C@H]2c1ccc(CO)cc1,0.499,-1.6 (inactive),-1.32 (inactive),-2.34 (inactive),2.01,1.56 (inactive),-0.121,-0.901,-1.35,-0.179
COc1ccc([Si](C)(C)[C@@H]2[C@@H](CC(=O)N(CCO)Cc3ccccc3)O[C@]3(C(=O)N(Cc4cccc(N5CCC5=O)c4)c4ccccc43)[C@H]2C)cc1,1.56,-1.16 (inactive),0.463 (inactive),1.61 (inactive),1.57,1.48 (inactive),-0.17,1.33,0.941,-0.135
CCN1C(C)=C(C(=O)OC)[C@@H](c2ccccc2)N2C(=O)[C@@]3(C(=O)OC)O[C@@]12[C@@H]1C(=O)N(c2ccccc2)C(=O)[C@@H]13,1.22,-0.806 (inactive),-1.23 (inactive),-0.325 (inactive),1.2,-0.0256 (inactive),-0.19,1.21,0.983,-0.087
CCN1C(C)=C(C(=O)OC)[C@@H](c2ccccc2)N2C(=O)[C@](O)(C(=O)OC)[C@@H](c3ccccc3)C(C(=O)c3ccccc3)=C12,0.481,-0.59 (inactive),-4.98 (inactive),-0.714 (inactive),1.41,1.43 (inactive),-0.132,0.416,0.685,0.0255
CC(C)N1CC=CC23O[C@@H]4/C=C\CCCOC(=O)C4[C@H]2C(=O)N(CCCCCO)[C@@H]3C1=O (stereo not given in full),-2.15,-0.927 (inactive),-1.16 (inactive),-0.693 (inactive),-0.467,1.67 (inactive),-0.208,-1.65,-1.89,-0.364
CCCNC(=O)[C@@]1(Sc2ccc(C)cc2)CC(=O)N(Cc2ccccc2Cl)[C@@H]1c1ccc(CO)cc1,1.33,-1.08 (inactive),-3.1 (inactive),-2.53 (inactive),1.64,0.298 (inactive),0.0493,1.06,1.11,-0.0082
Cc1ccc(S[C@]2(C(=O)NCCN3CCOCC3)CC(=O)N(C3Cc4ccccc4C3)[C@@H]2c2ccc(CO)cc2I)cc1,1.01,-2.08 (inactive),-5.05 (inactive),0.401 (inactive),1.96,1.75 (inactive),0.366,-1.62,-0.484,-0.204
COCCOC(=O)N1C(=O)[C@@]2(c3cc(C#CC4(O)CCCCCC4)ccc31)[C@H](C(=O)N1CCCCCCC1)[C@H]1C(=O)O[C@H](c3ccccc3)[C@H](c3ccccc3)N1[C@@H]2c1ccc(O)cc1,1.56,-0.971 (inactive),-1.1 (inactive),0.772 (inactive),2.86,2.34 (inactive),0.873,0.906,0.995,0.67
CN(C)c1ccc(C(O)C2C=CC3C(=O)NC(=O)C3N2Nc2ccc(Cl)cc2Cl)cc1 (stereo not given),0.546,-0.298 (inactive),-1.06 (inactive),0.789 (inactive),2.58,-0.617 (inactive),0.31,-0.163,0.809,-0.125
O=C1C2C=CC(C(O)Cc3ccccc3)N(Nc3ccc([N+](=O)[O-])cc3)C2C(=O)N1c1ccccc1 (stereo not given),0.623,-0.442 (inactive),0.38 (inactive),1.18 (inactive),2.92,-0.209 (inactive),0.232,0.278,0.864,0.268
COc1ccc(CCNC(=O)[C@@]2(c3ccc([N+](=O)[O-])cc3)CC(=O)N(C(C)C)[C@@H]2c2ccc(CO)cc2)cc1,-0.383,-1.15 (inactive),-1.2 (inactive),-1.1 (inactive),2.99,1.89 (inactive),0.11,-1.2,-0.791,-0.318
N#Cc1ccc(NN2C(C(O)c3ccc(I)cc3)C=CC3C(=O)N(c4ccccc4)C(=O)C32)cc1 (stereo not given),1.16,0.647 (inactive),2.19 (inactive),3.88 (inactive),3.47,-1.38 (inactive),0.247,-0.0788,1.07,0.0601
CCOC(=O)C1=C[C@@H](c2ccccc2)N(S(=O)(=O)c2ccc(C)cc2)[C@H]1c1ccc(F)cc1,1.56,0.575 (inactive),2.18 (inactive),2.39 (inactive),3.06,-0.382 (inactive),-0.0141,0.512,1.09,0.0624
COc1ccc([Si](C)(C)[C@@H]2[C@@H](CCO)O[C@]3(C(=O)N(Cc4ccccc4)c4ccccc43)[C@H]2C)cc1,1.06,0.566 (inactive),0.124 (inactive),1.24 (inactive),0.955,1.73 (inactive),-0.228,0.0139,0.167,-0.143
C=C(/C(=C/C[C@@H](OC(=O)c1ccncc1)c1ccc(CO)o1)c1cnc2ccccc2c1)C(C)C,1.54,-0.0873 (inactive),-2.27 (inactive),-0.147 (inactive),1.1,1.23 (inactive),-0.0569,1.08,1.09,0.0009
O=[N+]([O-])c1ccc(C[n+]2ccc3ccc(O)cc3c2)o1,0.536,-0.0384 (inactive),-7.09 (inactive),-0.5 (inactive),0.803,-2.03 (inactive),-0.155,-0.147,0.791,-0.0867
COc1cccc([C@@H]2[C@@H](C)CC[C@H]3C(=O)N4[C@H](c5cccc(OC)c5)[C@@H](C)CC[C@H]4C(=O)N23)c1,0.606,-2.34 (inactive),-1.46 (inactive),-0.616 (inactive),0.474,0.368 (inactive),-0.138,0.603,1.05,-0.0082
CO[C@H]1COC(=O)CC=C[C@@H](C)COC(=O)[C@@H](C)NC(=O)CC=C[C@@H]1C,1.53,-3.75 (inactive),-2.87 (inactive),-2.71 (inactive),-0.55,-0.288 (inactive),-0.179,1.83,0.473,-0.0243
C=CCC(OC(C)=O)[C@@H]1[C@@H](N(Cc2ccc(-c3ccccc3)cc2)C(=O)c2ccc(-c3ccccc3)cc2)c2cc(OCCCO)ccc2N1C(=O)Cc1ccc(OC)cc1 (stereo not given in full),-0.22,-0.809 (inactive),0.202 (inactive),-0.253 (inactive),0.669,-0.685 (inactive),-0.0096,-0.0508,-0.0122,-0.0994
C[C@@H]1NC(=O)[C@H](Cc2ccccc2)NC(=O)[C@@]23C(=O)N[C@@H](Cc4ccccc4)C2[C@H](C)[C@@]2(C)O[C@H]2C3/C=C/C/C=C\CNC1=O (stereo not given in full),-0.747,0.723 (inactive),0.0909 (inactive),0.937 (inactive),-1.73,-1.38 (inactive),-0.174,0.0939,-0.769,-0.171
C=CC[C@]1(C(=O)N2CCCCC2)N=C(c2ccc(OCCCO)cc2)O[C@H]1c1ccccc1N=[N+]=[N-],1.58,-0.534 (inactive),-1.18 (inactive),0.946 (inactive),3.44,0.208 (inactive),0.619,1.17,1.08,0.561
COCCOC(=O)N1C(=O)[C@@]2(c3cc(C#CCNC(N)=O)ccc31)[C@H](c1ccc(OCCO)cc1)N1[C@H](c3ccccc3)[C@H](c3ccccc3)OC(=O)[C@H]1[C@@H]2C(=O)N1CCCCCCC1,0.844,1.64 (inactive),0.501 (inactive),3.94 (inactive),0.789,2.27 (inactive),1.09,0.406,0.555,0.0199
